{
  "source": "PubChem BioAssay (EPA / NIEHS)",
  "note": "Calls of active or inactive are those of the source. The calls were made as follows: active = hit-call score of the fitted dose curve at least 0.9, where 1 is the maximum; inactive = score below 0.9.",
  "data": [
    {"read-out": "succinate dehydrogenase complex iron sulfur subunit B (SDHB), SDHB (gene 6390)", "experiment": "LTEA_HepaRG_SDHB: Life Technologies and Expression Analysis (LTEA) Assay for succinate dehydrogenase complex iron sulfur subunit B (SDHB) using HepaRG (AID 2283528)", "conditions": "mRNA level, 48 h; actives raise or lower the signal", "method_in_brief": "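HepaRG, 48 h exposure, 8-pt half-log series from 100 uM in 0.5% DMSO, duplicates. Readout: SDHB mRNA by Fluidigm qRT-PCR vs housekeeping genes; bidirectional fit relative to DMSO.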", "values": [
      {"compound": "CCN(CC)CCNc1ccc(CNC=O)c2sc3ccc(OC)cc3c(=O)c12", "outcome": "inactive"},
      {"compound": "N#C[C@@H]1CC(F)(F)CN1C(=O)CNC1CC2CCC(C1)N2c1ncccn1", "note": "(stereo partly drawn)", "outcome": "inactive"},
      {"compound": "CN(C)C=O", "outcome": "inactive"},
      {"compound": "O=C(OCCOCCOC(=O)c1ccccc1)c1ccccc1", "outcome": "inactive"},
      {"compound": "CCCCCCCCC(=O)O", "outcome": "inactive"},
      {"compound": "CC[C@H](c1ccc(O)cc1)[C@@H](CC)c1ccc(O)cc1", "AC50": "79.4 µM (active)"},
      {"compound": "CC(C)(C)c1ccc(O)c(C(C)(C)C)c1", "outcome": "inactive"},
      {"compound": "O=[N+]([O-])c1ccc(O)cc1", "outcome": "inactive"},
      {"compound": "CCCCOCCO", "outcome": "inactive"},
      {"compound": "OCCC(F)(F)C(F)(F)C(F)(F)C(F)(F)C(F)(F)C(F)(F)F", "outcome": "inactive"},
      {"compound": "CCC(C)(C)C1CCC(O)CC1", "note": "(stereo not drawn)", "outcome": "inactive"},
      {"compound": "NC(=O)N1C(=O)C(C(=O)c2cc(Cl)cs2)c2cc(F)c(Cl)cc21", "note": "(stereo not drawn)", "AC50": "26.2 µM (active)"},
      {"compound": "CCCCCCC(=O)O", "outcome": "inactive"},
      {"compound": "ClC1=C(Cl)C(Cl)(Cl)C(Cl)=C1Cl", "outcome": "inactive"},
      {"compound": "COCC(C)OCC(C)O", "note": "(stereo not drawn)", "outcome": "inactive"},
      {"compound": "C[C@@H]1C[C@H]2[C@@H]3CCC4=CC(=O)C=C[C@]4(C)[C@@]3(F)[C@@H](O)C[C@]2(C)[C@@]1(O)C(=O)COP(=O)(O)O", "outcome": "inactive"},
      {"compound": "CCCCC(CC)COC(=O)CCCCC(=O)OCc1ccccc1", "note": "(stereo not drawn)", "outcome": "inactive"},
      {"compound": "O=C(O)Cc1cc(I)c(Oc2cc(I)c(O)c(I)c2)c(I)c1", "AC50": "62.9 µM (active)"},
      {"compound": "CCC(=C(c1ccc(O)cc1)c1ccc(OCCN(C)C)cc1)c1ccccc1", "outcome": "inactive"},
      {"compound": "CCc1nn(C2CCCCC2)c2cc(C3(C#N)CCC(C(=O)O)CC3)ccc12", "note": "(stereo not drawn)", "outcome": "inactive"},
      {"compound": "CCCCCCCCOC(=O)CCCCCCCCC(=O)OCCCCCCCC", "outcome": "inactive"},
      {"compound": "Oc1cccc(O)c1", "outcome": "inactive"},
      {"compound": "CCc1ccc(CCOc2ccc(CC3SC(=O)NC3=O)cc2)nc1", "note": "(stereo not drawn)", "outcome": "inactive"},
      {"compound": "OCCC(F)(F)C(F)(F)C(F)(F)C(F)(F)C(F)(F)C(F)(F)C(F)(F)C(F)(F)F", "outcome": "inactive"},
      {"compound": "O=C(O)c1ccccc1C(c1ccc(O)cc1)c1ccc(O)cc1", "outcome": "inactive"},
      {"compound": "CCCCCCCCCCCCc1ccccc1S(=O)(=O)O", "outcome": "inactive"},
      {"compound": "Cc1oc(-c2ccccc2)nc1CCOc1ccc(C[C@H](Nc2ccccc2C(=O)c2ccccc2)C(=O)O)cc1", "AC50": "26.1 µM (active)"},
      {"compound": "c1ccc2c(c1)ccc1ccccc12", "outcome": "inactive"},
      {"compound": "CCCCC(CC)COC(=O)CCCCC(=O)OCC(CC)CCCC", "note": "(stereo not drawn)", "outcome": "inactive"},
      {"compound": "CC(C)CCCCCCOC(=O)CCCCC(=O)OCCCCCCC(C)C", "outcome": "inactive"},
      {"compound": "COc1ccc([N+](=O)[O-])cc1N", "outcome": "inactive"},
      {"compound": "Cc1cc(CCN2CCN(c3nsc4ccccc34)CC2)cc2c1NC(=O)CC2(C)C", "outcome": "inactive"},
      {"compound": "CCCOc1sc(C(=O)N2CCC(c3cc(CN)ccc3F)CC2)c(C)c1Br", "outcome": "inactive"}
    ]},
    {"read-out": "Signal transducer and activator of transcription 3 (Homo sapiens) (UniProt P40763)", "experiment": "LTEA_HepaRG_STAT3: Life Technologies and Expression Analysis (LTEA) Assay for Signal transducer and activator of transcription (STAT3) using HepaRG (AID 2283529)", "conditions": "mRNA level, 48 h; actives raise or lower the signal", "method_in_brief": "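In this transcriptional endpoint, HepaRG cultures receive test chemicals at up to 100 uM for 48 h, tested in duplicate. STAT3 mRNA is normalized to ACTB, GAPDH and POLR2A.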", "values": [
      {"compound": "CCCCCCCCC(=O)O", "outcome": "inactive"},
      {"compound": "CC[C@H](c1ccc(O)cc1)[C@@H](CC)c1ccc(O)cc1", "AC50": "93.8 µM (active)"},
      {"compound": "CC(C)(C)c1ccc(O)c(C(C)(C)C)c1", "AC50": "9.92 µM (active)"},
      {"compound": "CCCCOCCO", "outcome": "inactive"},
      {"compound": "OCCC(F)(F)C(F)(F)C(F)(F)C(F)(F)C(F)(F)C(F)(F)F", "outcome": "inactive"},
      {"compound": "CCC(C)(C)C1CCC(O)CC1", "note": "(stereo not drawn)", "outcome": "inactive"},
      {"compound": "ClC1=C(Cl)C(Cl)(Cl)C(Cl)=C1Cl", "outcome": "inactive"},
      {"compound": "COCC(C)OCC(C)O", "note": "(stereo not drawn)", "outcome": "inactive"},
      {"compound": "C[C@@H]1C[C@H]2[C@@H]3CCC4=CC(=O)C=C[C@]4(C)[C@@]3(F)[C@@H](O)C[C@]2(C)[C@@]1(O)C(=O)COP(=O)(O)O", "outcome": "inactive"},
      {"compound": "CCCCC(CC)COC(=O)CCCCC(=O)OCc1ccccc1", "note": "(stereo not drawn)", "outcome": "inactive"},
      {"compound": "CCC(=C(c1ccc(O)cc1)c1ccc(OCCN(C)C)cc1)c1ccccc1", "outcome": "inactive"},
      {"compound": "CCc1nn(C2CCCCC2)c2cc(C3(C#N)CCC(C(=O)O)CC3)ccc12", "note": "(stereo not drawn)", "outcome": "inactive"},
      {"compound": "CCCCCCCCOC(=O)CCCCCCCCC(=O)OCCCCCCCC", "outcome": "inactive"},
      {"compound": "OCCC(F)(F)C(F)(F)C(F)(F)C(F)(F)C(F)(F)C(F)(F)C(F)(F)C(F)(F)F", "outcome": "inactive"},
      {"compound": "O=C(O)c1ccccc1C(c1ccc(O)cc1)c1ccc(O)cc1", "outcome": "inactive"},
      {"compound": "CCCCCCCCCCCCc1ccccc1S(=O)(=O)O", "outcome": "inactive"},
      {"compound": "Cc1oc(-c2ccccc2)nc1CCOc1ccc(C[C@H](Nc2ccccc2C(=O)c2ccccc2)C(=O)O)cc1", "AC50": "21.2 µM (active)"},
      {"compound": "c1ccc2c(c1)ccc1ccccc12", "outcome": "inactive"},
      {"compound": "CCCCC(CC)COC(=O)CCCCC(=O)OCC(CC)CCCC", "note": "(stereo not drawn)", "outcome": "inactive"},
      {"compound": "COc1ccc([N+](=O)[O-])cc1N", "outcome": "inactive"},
      {"compound": "Cc1cc(CCN2CCN(c3nsc4ccccc34)CC2)cc2c1NC(=O)CC2(C)C", "outcome": "inactive"},
      {"compound": "CCCOc1sc(C(=O)N2CCC(c3cc(CN)ccc3F)CC2)c(C)c1Br", "outcome": "inactive"}
    ]},
    {"read-out": "solute carrier (SLCO1B1), SLCO1B1 (gene 10599)", "experiment": "LTEA_HepaRG_SLCO1B1: Life Technologies and Expression Analysis (LTEA) Assay for solute carrier (SLCO1B1) using HepaRG (AID 2283530)", "conditions": "mRNA level, 48 h; actives raise or lower the signal", "method_in_brief": "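Gain or loss of SLCO1B1 mRNA is fitted against the 0.5% DMSO vehicle in human HepaRG liver cells treated 48 h at up to 100 uM in half-log steps. Expression comes from qRT-PCR normalized to endogenous controls.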", "values": [
      {"compound": "CCN(CC)CCNc1ccc(CNC=O)c2sc3ccc(OC)cc3c(=O)c12", "outcome": "inactive"},
      {"compound": "N#C[C@@H]1CC(F)(F)CN1C(=O)CNC1CC2CCC(C1)N2c1ncccn1", "note": "(stereo partly drawn)", "outcome": "inactive"},
      {"compound": "CN(C)C=O", "outcome": "inactive"},
      {"compound": "O=C(OCCOCCOC(=O)c1ccccc1)c1ccccc1", "outcome": "inactive"},
      {"compound": "CCCCCCCCC(=O)O", "outcome": "inactive"},
      {"compound": "CC[C@H](c1ccc(O)cc1)[C@@H](CC)c1ccc(O)cc1", "AC50": "92.8 µM (active)"},
      {"compound": "CC(C)(C)c1ccc(O)c(C(C)(C)C)c1", "outcome": "inactive"},
      {"compound": "O=[N+]([O-])c1ccc(O)cc1", "outcome": "inactive"},
      {"compound": "CCCCOCCO", "outcome": "inactive"},
      {"compound": "OCCC(F)(F)C(F)(F)C(F)(F)C(F)(F)C(F)(F)C(F)(F)F", "outcome": "inactive"},
      {"compound": "CCC(C)(C)C1CCC(O)CC1", "note": "(stereo not drawn)", "outcome": "inactive"},
      {"compound": "NC(=O)N1C(=O)C(C(=O)c2cc(Cl)cs2)c2cc(F)c(Cl)cc21", "note": "(stereo not drawn)", "AC50": "19.3 µM (active)"},
      {"compound": "CCCCCCC(=O)O", "outcome": "inactive"},
      {"compound": "ClC1=C(Cl)C(Cl)(Cl)C(Cl)=C1Cl", "outcome": "inactive"},
      {"compound": "COCC(C)OCC(C)O", "note": "(stereo not drawn)", "outcome": "inactive"},
      {"compound": "C[C@@H]1C[C@H]2[C@@H]3CCC4=CC(=O)C=C[C@]4(C)[C@@]3(F)[C@@H](O)C[C@]2(C)[C@@]1(O)C(=O)COP(=O)(O)O", "outcome": "inactive"},
      {"compound": "CCCCC(CC)COC(=O)CCCCC(=O)OCc1ccccc1", "note": "(stereo not drawn)", "outcome": "inactive"},
      {"compound": "O=C(O)Cc1cc(I)c(Oc2cc(I)c(O)c(I)c2)c(I)c1", "AC50": "56.2 µM (active)"},
      {"compound": "CCC(=C(c1ccc(O)cc1)c1ccc(OCCN(C)C)cc1)c1ccccc1", "outcome": "inactive"},
      {"compound": "CCc1nn(C2CCCCC2)c2cc(C3(C#N)CCC(C(=O)O)CC3)ccc12", "note": "(stereo not drawn)", "AC50": "56.2 µM (active)"},
      {"compound": "CCCCCCCCOC(=O)CCCCCCCCC(=O)OCCCCCCCC", "outcome": "inactive"},
      {"compound": "Oc1cccc(O)c1", "outcome": "inactive"},
      {"compound": "CCc1ccc(CCOc2ccc(CC3SC(=O)NC3=O)cc2)nc1", "note": "(stereo not drawn)", "AC50": "67.5 µM (active)"},
      {"compound": "OCCC(F)(F)C(F)(F)C(F)(F)C(F)(F)C(F)(F)C(F)(F)C(F)(F)C(F)(F)F", "outcome": "inactive"},
      {"compound": "O=C(O)c1ccccc1C(c1ccc(O)cc1)c1ccc(O)cc1", "outcome": "inactive"},
      {"compound": "CCCCCCCCCCCCc1ccccc1S(=O)(=O)O", "AC50": "79.6 µM (active)"},
      {"compound": "Cc1oc(-c2ccccc2)nc1CCOc1ccc(C[C@H](Nc2ccccc2C(=O)c2ccccc2)C(=O)O)cc1", "AC50": "23.4 µM (active)"},
      {"compound": "c1ccc2c(c1)ccc1ccccc12", "outcome": "inactive"},
      {"compound": "CCCCC(CC)COC(=O)CCCCC(=O)OCC(CC)CCCC", "note": "(stereo not drawn)", "outcome": "inactive"},
      {"compound": "CC(C)CCCCCCOC(=O)CCCCC(=O)OCCCCCCC(C)C", "outcome": "inactive"},
      {"compound": "COc1ccc([N+](=O)[O-])cc1N", "outcome": "inactive"},
      {"compound": "Cc1cc(CCN2CCN(c3nsc4ccccc34)CC2)cc2c1NC(=O)CC2(C)C", "AC50": "77.5 µM (active)"},
      {"compound": "CCCOc1sc(C(=O)N2CCC(c3cc(CN)ccc3F)CC2)c(C)c1Br", "outcome": "inactive"}
    ]}
  ]
}
